# Bioassay records as filed in PubChem.
# Rows were chosen to be rich in hits. Some 18% of all compounds tested hit in one or more screens of this group.
# DT40 TDP1 CPT = growth inhibition of DT40 Tdp1-/-;hTDP1 cells with camptothecin (screen for TDP1 inhibitors); chicken DT40 Tdp1-/-;hTDP1 cells + 20 nM CPT, ATP luminescence, 48 h; Potency, µM (series often up to 46.2 µM), without a hit: top-dose activity change, negative = growth inhibition, usual class: inhibitors; hit rate 12% among 420,000; AID 686979; also: potency is read from the fitted curve at half-maximal effect; % is scaled to controls: 0 for no effect and ±100 for the full control effect; nearly all actives have a fitted effect of over 55% in size
#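 Cell growth measured by CellTiter-Glo luminescence after a minimum 48 h, 37 C compound exposure with 20 nM CPT in Tdp1-knockout DT40 cells stably expressing hTDP1, seeded 400/well; qHTS titration format.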
# IL-1B inflam inh = inflammasome signaling inhibition, IL-1 beta readout; THP-1 LPS/ATP IL-1B secretion, AlphaLISA, 16 h; active compounds read low; activity change, % at 57.5 µM; hit rate 4.7% among 360,000; in the data active = activity change below about -50%; inconclusive = mostly about -30% to -49%; also: % is scaled to controls: 0 for no effect and ±100 for the full control effect
#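 Secreted IL-1B measured by AlphaLISA bead assay after 16 h compound exposure of THP-1 cells; compounds (final up to 57.5 uM) added 1 h before LPS (250 ng/mL) and ATP (1.25 mM) stimulation; lower signal means less secretion.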
# HepG2 viability = counter-screen for TGF-b inhibitors: cytotoxicity in HepG2 cells. HepG2 CAGA-GFP viability, ATP luminescence, 18 h. AID 588856. hit rate 0.76% among 410,000. Potency, µM (top dose mostly 46.1 µM), for inactives: at the top dose activity change, negative = cytotoxicity, actives largely listed as cytotoxic; also: potency is read from the fitted curve at half-maximal effect
#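 CellTiter-Glo luminescence gave cytotoxicity after 18 hours at 37 degrees C. The cells were HepG2 CAGA-GFP in 1% FBS DMEM, stimulated with 500 pg/mL TGF-beta after compound addition. %Activity was normalised to no-cell wells (complete cell-killing) and DMSO (no toxicity), and curves were fitted and classified.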
# TDP1 inh = inhibitors of human tyrosyl-DNA phosphodiesterase TDP1 | Potency, µM (series often up to 130 µM), for the others: at the top dose activity change, negative = inhibition, usual class: inhibitors | hit rate 0.28% among 350,000 | recombinant TDP1, AlphaScreen DNA substrate cleavage | Q9NUW8; also: potency is read from the fitted curve at half-maximal effect; % is scaled to controls: 0 for no effect and ±100 for the full control effect; nearly all actives have a fitted effect of over 40% in size
# Target sequence (Q9NUW8 whole entry, looked up): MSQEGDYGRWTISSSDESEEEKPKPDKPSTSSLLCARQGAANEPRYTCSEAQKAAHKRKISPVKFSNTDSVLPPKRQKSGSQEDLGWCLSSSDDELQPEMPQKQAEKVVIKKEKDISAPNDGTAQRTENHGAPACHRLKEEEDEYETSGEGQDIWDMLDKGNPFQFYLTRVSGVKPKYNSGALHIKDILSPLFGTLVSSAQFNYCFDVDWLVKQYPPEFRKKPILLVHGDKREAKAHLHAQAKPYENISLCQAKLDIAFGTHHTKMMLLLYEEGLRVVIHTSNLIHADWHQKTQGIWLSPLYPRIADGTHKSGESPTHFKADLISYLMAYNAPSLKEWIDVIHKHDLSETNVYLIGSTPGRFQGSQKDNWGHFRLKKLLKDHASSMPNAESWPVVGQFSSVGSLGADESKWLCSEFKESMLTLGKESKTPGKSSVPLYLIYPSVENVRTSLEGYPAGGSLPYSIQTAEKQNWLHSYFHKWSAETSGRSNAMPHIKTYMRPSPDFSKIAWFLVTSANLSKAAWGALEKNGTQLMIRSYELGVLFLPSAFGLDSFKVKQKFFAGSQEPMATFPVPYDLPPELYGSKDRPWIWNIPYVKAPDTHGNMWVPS
#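 AlphaScreen read-out: signal falls as enzyme removes the 3' tyrosine-FITC from a 5'-biotinylated DNA oligo (15 nM, 5 min, RT). Enzyme was E. coli-made recombinant Tdp1 at 1 nM, exposed to compound for 15 min beforehand; beads 10 ug/ml, 10 min.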
# TGFb inhibitor = blocks TGF-b signaling | Potency, µM (highest dose often 46.1 µM), for the others: at the highest dose activity, negative = inhibition, usual class: inhibitors | HepG2 CAGA-GFP TGF-b/SMAD3 reporter, GFP fluorescence, 18 h; TGF-beta stimulated, 500 pg/mL final | hit rate 1.2% among 410,000 | AID 588855; also: potency is read from the fitted curve at half-maximal effect; % is scaled to controls: 0 for no effect and ±100 for the full control effect; nearly all actives have a fitted effect of over 65% in size
#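 Per well, imaged GFP fluorescence of HEPG2 CAGA-GFP cells gives the signal; cells get compound, then TGF-beta (500 pg/mL final), 18 h at 37 degrees C; %Activity versus -TGF-beta and +DMSO controls.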
# DT40 TDP1 no CPT = qHTS for Inhibitors of human tyrosyl-DNA phosphodiesterase 1 (TDP1): qHTS in cells in absence of CPT | DT40 Tdp1-/- hTDP1 cells, no CPT, ATP luminescence, 48 h | Potency, µM (top dose mostly 46.2 µM), without a hit: at the highest dose activity change, negative = growth inhibition, usual class: inhibitors | hit rate 15% among 420,000 | AID 686978, 2013; also: potency is read from the fitted curve at half-maximal effect; % is scaled to controls: 0 for no effect and ±100 for the full control effect; nearly all actives have a fitted effect of over 55% in size
#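 Seeded 400 DT40-hTDP1 cells/well (vehicle DMSO, no 20 nM CPT); pinned compounds; ≥48 hr at 37 °C; CellTiter-Glo luminescence as viability measure.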
# * = called active by the depositor; ? = inconclusive; . = not tested or not shown; ! = not active in a repeat; [ ] = another dose, or the depositor's remark. Unless noted, calls follow the shape of the dose curve; as a rule, active = well fitted curve in the direction sought with a large enough effect; inconclusive = small, poorly fitted or top-dose-only effect, or another doubt; inactive = no such curve, though single readings can be large; an effect the other way counts as inactive or inconclusive.
SMILES,DT40 TDP1 CPT,IL-1B inflam inh,HepG2 viability,TDP1 inh,TGFb inhibitor,DT40 TDP1 no CPT
N#CC(C#N)=NNc1ccc(OC(F)(F)F)cc1,1.12µM*,.,.,21.9%,.,1.12µM*
COc1cccc(C(c2nnnn2Cc2ccccc2)N2CCC(n3c(=O)[nH]c4ccccc43)CC2)c1OC (stereo unspecified),2.59µM*,0.0,-50.8%,.,?,3.26µM*
CCOc1ccc(NC(=O)c2cccn(Cc3cccc(Cl)c3)c2=O)cc1,?,.,-34.9%,-1.1%,-9.6%,?
CC(=O)c1ccc(OC(=O)N(C)c2ccccc2)cc1,-17.1%,-6.9,-5.5%,6.0%,13.5%,-21.6%
COC(=O)c1ccccc1N,.,.,.,12.7%,.,.
O=C1Nc2cc(C(=O)N3CCC4(CC3)OCCO4)ccc2S/C1=C\c1ccccc1,?,-9.5,1.9%,5.6%,-14.5%,?
CC(C)CN1Cc2cc(-c3ccccc3)ccc2-n2nncc2C1,?,?,-9.0%,.,?,?
Cc1ccc(-n2nc3c(=O)n(CC(=O)Nc4ccccc4F)nc(C)c3c2C)c(C)c1,?,.,-9.2%,-7.6%,.,18.4µM*
COc1cccc(/C=C2\N=C(c3cncc(Br)c3)OC2=O)c1,?,9.8,2.9%,-4.1%,-1.1%,23.1µM*
CN1C(=O)[C@@H](NC(=O)c2cc3ccccc3[nH]2)N=C(c2ccccc2)c2ccccc21,?,.,.,9.2%,.,?
CCC(C)C(=O)N[C@@H](c1ccccc1)[C@@H](O)C(=O)O[C@H]1C[C@@]2(O)[C@@H](OC(=O)c3ccccc3)C3[C@](C)(C(=O)[C@H](OC(C)=O)C(=C1C)C2(C)C)[C@@H](O)C[C@H]1OC[C@@]31OC(C)=O (stereo partly specified),0.0291µM*,16.9,-10.9%,.,-22.6%,0.184µM*
CCC(c1nnnn1C1CCCCC1)N1CCC2(CC1)C(=O)NCN2c1ccccc1 (stereo unspecified),?,-0.1,-16.9%,.,1.2%,?
COC(=O)C[C@@](O)(CCC(C)(C)O)C(=O)O[C@@H]1C(OC)=C[C@]23CCCN2CCc2cc4c(cc2[C@@H]13)OCO4,.,.,.,3.6%,.,.
COCC#CCN1CCCCC1c1cccnc1 (stereo unspecified),14.9%[9.04 µM],.,.,0.0%,.,-6.5%[9.04 µM]
C[C@@]12CCC(O)C[C@H]1CCC1C2CC[C@]2(C)C(=O)CCC12 (stereo partly specified),?,.,.,2.7%,.,?
N#Cc1cccc(NC(=O)CSc2nc3c(cc2C#N)N2CCC3CC2)c1,?,.,-4.3%,3.2%,?,16.4µM*
CCC(C)C(=O)OC1C(O)C2C(CN3CC(C)CCC3[C@]2(C)O)C2C[C@]34O[C@@]5(O)C(OC(=O)C(C)(O)CC)CCC3(C)C5C(OC(C)=O)C(OC(C)=O)C4[C@@]21O (stereo partly specified),0.8%,.,.,12.4%[56.1 µM],.,4.3%
Cc1cccc(N2CCc3c2nc2ccccc2c3N)c1,14.6µM*,-91.4*!,-28.5%,3.1%,?,?
CC(=O)c1cccc(NC(=O)c2cc3c(s2)-c2c(C)cccc2OC3)c1,?,.,-23.6%,-2.0%,-6.3%,16.4µM*
Cc1ccc(Cn2c(=O)n(CCCCC(=O)NCc3ccccc3Cl)c(=O)c3ccccc32)cc1,4.61µM*,.,2.1%,0.0%,-17.5%,5.17µM*
c1coc(CN2Cc3ccccc3-n3nncc3C2)c1,-20.2%,31.0,-0.6%,.,13.4%,-28.5%
CCOc1ccc(NC(=O)c2cc3c(C)nn(-c4ccccc4)c3s2)cc1,20.6µM*,.,-13.5%,.,-8.3%,10.3µM*
Cc1nn(CC(C)C)c(Cl)c1C(=O)NC1CCC(C)CC1 (stereo unspecified),7.1%,33.1,-11.0%,.,-12.6%,-9.1%
COC(=O)[C@@H]1C[C@@]2(O)[C@@H](O)[C@@H](O)[C@@H](O)C[C@H]2N1Cc1cccnc1,.,.,.,5.1%,.,.
O=c1oc2ccccc2c(O)c1[C@H]1c2ccc(O)cc2Oc2c1c(=O)oc1ccccc21,?,-91.9*,-127.1%,-11.6%,?,23.1µM*
SMILES,DT40 TDP1 CPT,IL-1B inflam inh,HepG2 viability,TDP1 inh,TGFb inhibitor,DT40 TDP1 no CPT
Cc1ccc2cc(CNCCc3ccccc3C)c(=O)[nH]c2c1,?,-79.1*,-28.2%,5.2%,-24.6%,18.4µM*
C=CCn1c(O)c(C(C)=NCc2cccnc2)c(=O)[nH]c1=O,-1.1%,2.9,-4.2%,3.4%,-0.9%,-0.2%
CCCCC(=O)OCC(=O)[C@]1(O)Cc2c(O)c3c(c(O)c2[C@@H](O[C@H]2C[C@H](NC(=O)C(F)(F)F)[C@H](O)[C@H](C)O2)C1)C(=O)c1c(OC)cccc1C3=O,1.5µM*,.,.,.,.,1.33µM*
CC(=O)[C@H]1[C@H](C#N)C[C@H]2[C@@H]3CC=C4C[C@@H](O)CC[C@]4(C)[C@H]3CC[C@@]21C,?,14.6,-2.9%,8.7%,-4.0%,12.6µM*!
COC(=O)C1=C(c2cc3ccccc3s2)C[C@@H]2CC[C@H]1N2C(=O)NC1CC1,?,18.2,-30.3%,.,-26.4%,14.6µM*
CSCCC(c1nnnn1-c1ccc2c(c1)OCCO2)N1CCC(n2c(=O)[nH]c3ccccc32)CC1 (stereo unspecified),7.31µM*,?,-10.8%,.,?,7.31µM*
C[C@@H](Cc1ccccc1)NCCC(c1ccccc1)c1ccccc1,?,.,.,4.8%[56.1 µM],.,6.4µM*
COc1cc(CN2CCSCC2)cc(OC)c1OC,-6.9%,1.9,7.4%,?,2.0%,-19.4%
Cc1ccc(NC(=O)N2CCN(c3cc(-c4noc(C)n4)ccc3C)CC2)c(F)c1,?,.,-23.8%,4.4%,?,16.4µM*
CCOC(=O)C1=C(CN2CCN(c3ccc(C)cc3C)CC2)NC(=O)NC1c1ccc(OC)cc1 (stereo unspecified),?,.,-10.1%,8.7%,-27.7%,?
CCCCn1c(C)c(C(=O)OCC)c2c(CN3CCCC3)c(O)ccc21,18.4µM*,-78.6*,-29.5%,.,?,11.6µM*
CCN(CC)C(=O)c1ccc(NC(=O)Cn2nc(C)c3ccccc3c2=O)cc1,-23.9%,1.2,9.3%,-4.4%,-18.5%,-7.9%
COC(=O)C1=C(c2cc3ccccc3s2)C[C@@H]2CC[C@H]1N2C,-8.6%,-9.2,-24.1%,0.6%,-8.6%,-22.8%
O=C(c1ccccc1F)N1C[C@H]2C[C@@H](C1)c1cccc(=O)n1C2,21.1%,-12.9,3.3%,.,21.1%,9.4%
CCN(CC)C(=O)c1cccc(-c2csc(C(C)(O)c3ccccc3)n2)c1 (stereo unspecified),?,3.9,-19.5%,.,-20.5%,?
